# Measured values published in PubChem BioAssay.
# Calls of active or inactive are those of the source. Unless noted, no rule for the calls is given here.
# What was measured:
# [1] = resazurin metabolic signal in HepG2 cells – cell-based, resazurin fluorescence, 24 h, PK04 Diversity Set, profiling panel (AID 1172); settings: HepG2 viability, higher = more signal
# [2] = budding yeast growth changes without added modifier – OD600, strain BY4716, 24 h, basal condition, primary screen (AID 1173); settings: S. cerevisiae BY4716 growth, OD600, 24 h; higher = more signal, called active from +8 up or from −8 down
# [3] = viability profiling in MM1S myeloma cells – cell-based, resazurin fluorescence, basal, 24 h, PK04 Diversity Set, profiling panel (AID 1174); settings: higher = more signal, called active from +8 up or from −8 down;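 also: MM1S multiple myeloma cell line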
# [4] = biological target: Dihydroorotate dehydrogenase (quinone), mitochondrial (Plasmodium falciparum (isolate 3D7)) (UniProt Q08210); assay: inhibition of P. falciparum DHODH – biochemical, C-terminal His tag, absorbance 600 nm, primary screen (AID 1175); settings: PfDHODH enzyme, DCIP absorbance 600 nm; higher = more signal, called active from +8 up or from −8 down;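 also: recombinant parasite enzyme with a five histidine tag at its C terminus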
# Dihydroorotate dehydrogenase (quinone), mitochondrial (Plasmodium falciparum (isolate 3D7)), sequence (Q08210 whole entry, looked up): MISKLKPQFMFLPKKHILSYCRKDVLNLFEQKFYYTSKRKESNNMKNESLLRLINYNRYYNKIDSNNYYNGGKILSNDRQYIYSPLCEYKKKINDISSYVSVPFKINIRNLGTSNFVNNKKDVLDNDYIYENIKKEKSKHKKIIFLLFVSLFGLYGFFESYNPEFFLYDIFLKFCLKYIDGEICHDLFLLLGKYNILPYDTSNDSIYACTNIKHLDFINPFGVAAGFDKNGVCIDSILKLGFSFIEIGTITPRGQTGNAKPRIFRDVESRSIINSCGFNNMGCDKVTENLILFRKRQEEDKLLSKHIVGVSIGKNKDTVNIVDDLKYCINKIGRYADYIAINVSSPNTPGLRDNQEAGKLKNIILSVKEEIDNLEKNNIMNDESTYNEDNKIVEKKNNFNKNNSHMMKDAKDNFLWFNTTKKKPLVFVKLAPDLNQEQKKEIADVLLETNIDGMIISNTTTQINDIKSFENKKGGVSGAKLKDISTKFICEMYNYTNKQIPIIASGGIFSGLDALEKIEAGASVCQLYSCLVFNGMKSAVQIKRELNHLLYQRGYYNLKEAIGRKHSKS
# [5] = inhibition of PAO1 biofilm formation – strain PAO1, LB-PBS medium, absorbance 600 nm, primary screen (AID 1176); settings: P. aeruginosa PAO1 growth/biofilm, A600, 12 h; higher = more signal
# [6] = growth modulation of vineyard yeast isolate – strain RM11-1a, OD600, basal, 24 h, primary screen (AID 1177);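 also: cultures grown under basal conditions with no added stressor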; settings: S. cerevisiae RM11-1a growth, OD600, 24 h; higher = more signal, called active from +8 up or from −8 down
# [7] = growth of efflux-deficient E. coli DRC39 – strain DRC39, OD650, 24 h, E. coli filamentation inducers, primary screen (AID 1178);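 also: growth measured as culture turbidity by optical density at 650 nm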; settings: E. coli DRC39 acrAB, higher = more signal, called active from +8 up or from −8 down
# [8] = growth of efflux-deficient E. coli DRC39 – strain DRC39, OD650, 48 h, E. coli filamentation inducers, primary screen (AID 1179);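 also: screen aims at cell division blockers that make cells filament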; settings: E. coli DRC39 delta-acrAB growth, higher = more signal, called active from +8 up or from −8 down
# [9] = viability profiling in RPMI8226 myeloma cells – cell-based, resazurin fluorescence, basal, 24 h, PK04 Diversity Set, profiling panel (AID 1180); settings: higher = more signal;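 also: RPMI8826 multiple myeloma cell line at 5000 cells per well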
# [10] = biological target: E3 ubiquitin-protein ligase XIAP (Homo sapiens) (UniProt P98170); assay: small molecules binding XIAP protein – biophysical, small-molecule microarray, fluorescence 635 nm, primary screen (AID 1181); settings: higher = more signal;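 also: score merges 667 nm emission and signal to noise over triplicate slides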
# E3 ubiquitin-protein ligase XIAP (Homo sapiens), sequence (P98170 whole entry, looked up, the tested form may be a part): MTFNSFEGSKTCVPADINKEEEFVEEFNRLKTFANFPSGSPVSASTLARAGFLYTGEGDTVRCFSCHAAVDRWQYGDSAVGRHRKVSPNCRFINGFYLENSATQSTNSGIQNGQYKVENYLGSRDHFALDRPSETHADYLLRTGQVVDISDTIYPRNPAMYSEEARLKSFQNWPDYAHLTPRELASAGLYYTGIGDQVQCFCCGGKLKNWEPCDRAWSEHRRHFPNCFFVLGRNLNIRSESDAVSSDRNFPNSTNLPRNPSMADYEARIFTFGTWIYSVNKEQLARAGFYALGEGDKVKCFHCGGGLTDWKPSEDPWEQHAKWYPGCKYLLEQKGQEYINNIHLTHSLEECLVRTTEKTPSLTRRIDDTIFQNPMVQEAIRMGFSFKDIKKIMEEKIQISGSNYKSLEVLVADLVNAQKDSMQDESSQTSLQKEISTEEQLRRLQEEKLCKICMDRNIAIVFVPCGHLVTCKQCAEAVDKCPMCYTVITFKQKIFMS
# [11] = test system: XIP peptide (Xip251-270) binding; assay: XIP fragment 251-270 binding compounds – biochemical, small-molecule microarray, fluorescence 635/667 nm, 0.1 µg/mL protein, primary screen (AID 1182); settings: fluorescent protein binding, 635 nm, higher = more signal, called active from +8 up or from −8 down
# XIP peptide (Xip251-270) = assay: compounds binding XIP fragment 251-270 – biochemical, small-molecule microarray, fluorescence 635/667 nm, 0.5 µg/mL protein, primary screen (AID 1183); settings: fluorescence 635 nm, higher = more signal
# [12] = blood-stage malaria parasite viability loss – strain 3D7, DAPI fluorescence, 100 nL, primary screen (AID 1184);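 also: parasites grown inside human red blood cells in medium with human serum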; settings: P. falciparum 3D7 growth, 3 d, higher = more signal
# [13] = biological target: Homeobox protein Hox-A13 (Mus musculus) (UniProt Q62424); assay: disruptors of Hoxa13 oligonucleotide interaction – biochemical, fluorescence polarization, labeled oligonucleotide, primary screen (AID 1185); settings: Hoxa13:DNA binding, 15 min, higher = more signal, called active from +8 up or from −8 down
# Homeobox protein Hox-A13 (Mus musculus), sequence (Q62424 whole entry, looked up): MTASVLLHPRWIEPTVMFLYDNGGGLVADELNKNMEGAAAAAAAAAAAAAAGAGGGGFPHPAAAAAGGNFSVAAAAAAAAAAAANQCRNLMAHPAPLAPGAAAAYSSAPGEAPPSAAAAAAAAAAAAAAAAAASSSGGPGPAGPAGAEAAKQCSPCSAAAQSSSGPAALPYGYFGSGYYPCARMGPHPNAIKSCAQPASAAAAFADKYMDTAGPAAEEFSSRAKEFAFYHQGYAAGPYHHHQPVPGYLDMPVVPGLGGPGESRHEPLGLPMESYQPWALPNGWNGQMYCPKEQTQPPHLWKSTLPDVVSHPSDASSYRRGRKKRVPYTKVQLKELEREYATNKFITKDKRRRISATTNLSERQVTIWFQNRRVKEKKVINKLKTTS
# [14] = blockers of DNA damage checkpoint Chk1 activation – imaging, HeLa, hydroxyurea, phospho-Chk1 antibody, percent positive cells, primary screen (AID 1186); settings: hydroxyurea-induced phospho-Chk1 immunofluorescence imaging, higher = more signal
# [15] = blockers of DNA damage checkpoint Chk1 activation – imaging, HeLa, hydroxyurea, phospho-Chk1 nuclear intensity, primary screen (AID 1187); settings: hydroxyurea-induced phospho-Chk1 immunofluorescence imaging, higher = more signal
SMILES,z-score [1],z-score [2],z-score [3],composite z-score [4],z-score [5],z-score [6],z-score [7],z-score [8],z-score [9],composite z-score [10],composite z-score [11],composite z-score (XIP peptide (Xip251-270)),z-score [12],z-score [13],z-score [14],z-score [15]
CN1C(=O)C2C=CC(C(O)C(c3ccccc3)c3ccccc3)N(NC(=O)OC(C)(C)C)C2C1=O (stereo not drawn),-0.889,-4.58 (inactive),-0.861 (inactive),-1.08 (inactive),0.791 (inactive),0.225 (inactive),-0.963 (inactive),-0.577 (inactive),-0.962,0.497,3.1 (inactive),0.752,0.617,-4.08 (inactive),0.242 (inactive),-0.158 (inactive)
COC(=O)[C@@]1(Cc2ccc(OC)cc2)[C@H]2c3cc(C(=O)N4CCCC4)n(Cc4cc(F)c(F)c(F)c4)c3C[C@H]2CN1C(=O)c1ccccc1,0.0559,1.35 (inactive),-2.23 (inactive),0.13 (inactive),1.03 (inactive),0.0628 (inactive),-0.824 (inactive),-0.254 (inactive),-3.1,0.25,0.902 (inactive),0.604,-1.56,-2.27 (inactive),-0.345 (inactive),-0.868 (inactive)
C=CCOC(=O)[C@H]1[C@@H]2C(=O)O[C@@H](c3ccccc3)[C@@H](c3ccccc3)N2[C@@H](c2ccc(OCCOC(=O)[C@H]3C[C@H]4C(=O)N5CCC[C@H]5C(=O)N4[C@H]3c3cccc(OCCO)c3)cc2)[C@]12C(=O)Nc1ccc(I)cc12,0.187,0.0932 (inactive),-0.376 (inactive),-15.3 (active),-0.102 (inactive),-0.442 (inactive),-0.277 (inactive),-0.553 (inactive),0.0614,0.724,2.54 (inactive),0.829,-0.139,-1.27 (inactive),-0.576 (inactive),-0.305 (inactive)
